# Results published in ChEMBL document CHEMBL1961873, “Compounds: GSK PKIS; Assays: Nanosyn kinase panel” (2012).
# Molecular target: Protein kinase C beta type (Homo sapiens) (UniProt P05771)
# Conditions: at 0.1 µM
# Protein kinase C beta type (Homo sapiens), sequence (P05771 2-671 limits assumed): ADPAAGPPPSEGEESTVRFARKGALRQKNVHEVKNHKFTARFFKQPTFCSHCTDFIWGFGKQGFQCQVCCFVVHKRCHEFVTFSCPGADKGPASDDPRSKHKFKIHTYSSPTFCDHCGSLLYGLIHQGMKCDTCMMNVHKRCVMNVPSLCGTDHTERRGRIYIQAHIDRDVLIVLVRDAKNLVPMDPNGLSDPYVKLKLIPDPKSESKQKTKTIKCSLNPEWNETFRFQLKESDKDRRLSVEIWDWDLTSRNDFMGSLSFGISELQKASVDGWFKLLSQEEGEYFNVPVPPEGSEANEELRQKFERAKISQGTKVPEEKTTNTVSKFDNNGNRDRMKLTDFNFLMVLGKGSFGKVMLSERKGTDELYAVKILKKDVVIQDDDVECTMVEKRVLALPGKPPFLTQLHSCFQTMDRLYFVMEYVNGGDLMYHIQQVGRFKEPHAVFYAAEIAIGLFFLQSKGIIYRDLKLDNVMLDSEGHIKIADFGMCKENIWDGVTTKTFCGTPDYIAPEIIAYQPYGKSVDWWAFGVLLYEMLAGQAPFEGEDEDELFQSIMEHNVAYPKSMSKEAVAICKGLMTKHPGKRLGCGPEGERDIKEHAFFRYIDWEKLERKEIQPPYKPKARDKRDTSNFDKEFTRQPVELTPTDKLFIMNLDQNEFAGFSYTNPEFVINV
row,SMILES,inhibition
1,CS(=O)(=O)CCNCc1ccc(-c2ccc3ncnc(Nc4ccc(OCc5cccc(F)c5)c(C(F)(F)F)c4)c3c2)o1,0.59%
2,Nc1nc(-c2ccccn2)c(-c2ccc3ncccc3n2)s1,0.07%
3,c1cnn2ncc(-c3ccnc(Nc4ccc5c(c4)OCCO5)n3)c2c1,1.95%
4,Cc1ccc(C(=O)NC2CCCCC2)cc1-c1ccc(C(=O)NCC2CC2)cc1,1.17%
5,CS(=O)(=O)Nc1ccc(N/C=C2\C(=O)Nc3ccccc32)cc1,-0.94%
6,CC1=C(C(=O)Nc2ccc3[nH]ncc3c2)C(c2ccc3ccccc3c2)CC(=O)N1 (stereo not drawn),1.81%
7,CC1=C(C(=O)Nc2ccc3[nH]ncc3c2)C(c2ccc(Cl)c(Cl)c2)CC(=O)N1 (stereo not drawn),-1.01%
8,COc1ccc(COc2ccc(Cc3cnc(N)nc3N)cc2OC)cc1,3.26%
9,NCc1ccc(-c2nc(-c3ccc(Cl)c(O)c3)c(-c3ccncc3)[nH]2)cc1,5.37%
10,COc1cc2ncn(-c3cc(O[C@@H](C)c4ccccc4Cl)c(C(N)=O)s3)c2cc1OC,3.42%
11,CCc1cccc(NC(=O)Nc2ccc(Oc3ccc4nc(NC(=O)OC)[nH]c4c3)cc2)c1,0.28%
12,CCn1c(-c2nonc2N)nc2cncc(C(=O)N3CCNCC3)c21,2.12%
13,O=C1Nc2ccc(C(=O)c3ccco3)cc2C1=Cc1cc(Cl)c(O)c(Cl)c1,-0.57%
14,COc1ccc(-c2coc3ncnc(N)c23)cc1,-0.46%
15,CCn1c(-c2nonc2N)nc2cncc(C(=O)N3CC[C@H](N)C3)c21,43.9%
16,Cc1cccc(-c2n[nH]cc2-c2ccc3ncccc3n2)n1,0.17%
17,NS(=O)(=O)c1cccc(-c2ccc3c(NC(=O)C4CC4)n[nH]c3c2)c1,-0.11%
18,COC(=O)Nc1nc2cc(Oc3ccc(NC(=O)Nc4cccc(C(=O)O)c4)cc3)ccc2[nH]1,0.02%
19,CN1CCC(C(=O)Nc2n[nH]c3nnc(-c4ccccc4)cc23)CC1,1.03%

# Molecular target: Protein kinase C beta type (Homo sapiens) (UniProt P05771)
# Conditions: at 1 µM
row,SMILES,inhibition
1,CCCN1CCC=C(c2ccc(Nc3nc(Nc4ccccc4C(N)=O)c4cc[nH]c4n3)c(C)c2)C1,-0.64%
2,CS(=O)(=O)CCNCc1nc(-c2ccc3ncnc(Nc4ccc(F)c(Cl)c4)c3c2)cs1,2.07%
3,COc1cc2c(cc1Nc1nc(N3CCc4ccccc43)c3cc[nH]c3n1)N(C(=O)CN(C)C)CC2,0.59%
4,COc1cc2ncn(-c3cc(OCc4ccccc4Cl)c(C(N)=O)s3)c2cc1OC,0.68%
5,CS(=O)(=O)CCNCc1ccc(-c2ccc3ncnc(Nc4ccc(OCc5ccccc5)c(Cl)c4)c3c2)o1,-2.64%
6,Nc1ncnc2occ(-c3ccc(NC(=O)Nc4cccc(C(F)(F)F)c4)cc3)c12,12.6%
7,COc1ccc(-c2ccncc2)cc1C(N)=O,0.96%
8,Fc1cccc(COc2ccc(Nc3ncnc4cc(-c5ccc[nH]5)sc34)cc2Cl)c1,0.9%
9,CCn1c(-c2nonc2N)nc2c(N3CCCC3)nccc21,13.4%
10,Cc1nn(C)c2cc(N(C)c3ccnc(Nc4cccc(S(N)(=O)=O)c4)n3)ccc12,6%
11,CC(=O)Nc1cccc(C#Cc2cncnc2Nc2ccc(OCc3cccc(F)c3)c(Cl)c2)n1,8.84%
12,Nc1nc(-c2ccc3c(c2)C(=Cc2cc(Br)c(O)c(Br)c2)C(=O)N3)cs1,0.52%
13,CCN1CCC(CC(=O)Nc2n[nH]c3nc(-c4cccs4)c(Br)cc23)CC1,1.35%
14,COc1ccc2cc(-c3c(-c4ccncc4)nc(-c4ccc([S+](C)[O-])cc4)n3C)ccc2c1 (stereo not drawn),7.1%
15,NS(=O)(=O)c1ccc(N/N=C2\C(=O)Nc3ccc(C(=O)NCCc4c[nH]cn4)cc32)cc1,-0.4%
16,CS(=O)(=O)CCNCc1ccc(-c2ccc3ncnc(Nc4ccc(OCc5cccc(F)c5)c(C(F)(F)F)c4)c3c2)o1,1.62%
17,Nc1nc(-c2ccccn2)c(-c2ccc3ncccc3n2)s1,1.26%
18,c1cnn2ncc(-c3ccnc(Nc4ccc5c(c4)OCCO5)n3)c2c1,4.36%
19,Cc1ccc(C(=O)NC2CCCCC2)cc1-c1ccc(C(=O)NCC2CC2)cc1,1.93%
20,CS(=O)(=O)Nc1ccc(N/C=C2\C(=O)Nc3ccccc32)cc1,-1.13%
21,CC1=C(C(=O)Nc2ccc3[nH]ncc3c2)C(c2ccc3ccccc3c2)CC(=O)N1 (stereo not drawn),0.44%
22,CC1=C(C(=O)Nc2ccc3[nH]ncc3c2)C(c2ccc(Cl)c(Cl)c2)CC(=O)N1 (stereo not drawn),-0.1%
23,COc1ccc(COc2ccc(Cc3cnc(N)nc3N)cc2OC)cc1,2.56%
24,NCc1ccc(-c2nc(-c3ccc(Cl)c(O)c3)c(-c3ccncc3)[nH]2)cc1,27.9%
